Measured values as given in the supplement of paper PMC12669032.
Unmarked numbers belong to inactive results.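 Rule for the calls: active = AUC reduced over 20% with Padj below 0.05 in at least 2 of 3 replicates; inactive = otherwise.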

Experiments:
Test in all cases: growth AUC relative to DMSO control (median of replicates) (fraction); higher = more growth (less inhibition), active = hit call of the paper
Details in all cases: 20 µM; 24 h
Akkermansia muciniphila = test system: Akkermansia muciniphila
Method in brief: (§1)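 Area under the growth curve was normalised to the plate median of solvent-only wells, or to row and column medians on the industrial chemical plate. Growth curves came from anaerobic gut bacterial monocultures in mGAM at 37 °C, seeded at OD600 0.05 with 20 µM compound (1% DMSO), and read at OD600 hourly for 24 h with the minimum OD set to 0. The value is the median of three biological replicates grown on separate days.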

Bacteroides caccae = test system: Bacteroides caccae
Method in brief: as §1

Bacteroides clarus = test system: Bacteroides clarus
Method in brief: as §1

Bacteroides dorei = test system: Bacteroides dorei
Method in brief: as §1

Bacteroides stercoris = test system: Bacteroides stercoris
Method in brief: as §1

[1] = test system: Bacteroides thetaiotaomicron
Method in brief: as §1

Bacteroides uniformis = test system: Bacteroides uniformis
Method in brief: as §1

[2] = test system: Bifidobacterium longum subsp. longum
Method in brief: as §1

Clostridium difficile = test system: Clostridium difficile
Method in brief: as §1

Collinsella aerofaciens = test system: Collinsella aerofaciens
Method in brief: as §1

| SMILES | growth AUC (Akkermansia muciniphila) | growth AUC (Bacteroides caccae) | growth AUC (Bacteroides clarus) | growth AUC (Bacteroides dorei) | growth AUC (Bacteroides stercoris) | growth AUC [1] | growth AUC (Bacteroides uniformis) | growth AUC [2] | growth AUC (Clostridium difficile) | growth AUC (Collinsella aerofaciens) |
| --- | --- | --- | --- | --- | --- | --- | --- | --- | --- | --- |
| CC(CNC(=S)[S-])NC(=S)[S-].[Zn+2] (mixture of isomers) | 1.05 | 0.937 | 1.02 | 1 | 1.12 | 1.01 | 1.03 | 0.975 | 1 | 0.999 |
| N[C@@H](Cc1cc(I)c(Oc2cc(I)c(O)c(I)c2)c(I)c1)C(=O)O | 1.1 | 0.944 | 0.96 | 1.04 | 0.838 | 0.908 | 1.01 | 0.93 | 0.945 | 0.923 |
| NC(Cn1cncn1)C(=O)O (stereo not given) | 0.948 | 0.985 | 0.992 | 0.983 | 1.01 | 1 | 0.998 | 0.966 | 0.981 | 1.01 |
| O=C(O)CNC(=O)c1cnccc1C(F)(F)F | 1.02 | 1 | 1.02 | 0.976 | 1.07 | 0.99 | 1.02 | 1.06 | 0.924 | 0.989 |
| c1ccc(Sc2ccccc2)cc1 | 1.03 | 1.01 | 1.08 | 1.01 | 1.05 | 0.982 | 1.05 | 1.03 | 1.02 | 1.04 |
| CCC/C(=N\OCC(C)Oc1ccc(Cl)cc1)C1=C(O)CC(C2CCCSC2)CC1=O (stereo not given) | 0.924 | 0.949 | 0.958 | 1 | 0.843 | 0.901 | 0.939 | 0.91 | 1.02 | 0.973 |
| COC(=O)COc1ccc(Cl)cc1C | 0.917 | 1.04 | 0.986 | 1.01 | 1.03 | 1.01 | 1.01 | 0.805 | 0.989 | 1.01 |
| CCCN(CCC)C(=O)SCC | 0.884 | 1.02 | 0.97 | 1.01 | 0.942 | 0.998 | 0.959 | 0.97 | 1.03 | 0.992 |
| CCCOC(=O)c1ccc(C(=O)OCCC)nc1 | 1.06 | 1.01 | 0.99 | 1.04 | 0.94 | 1.02 | 0.99 | 1.05 | 0.99 | 0.967 |
| COCCOc1ccccc1S(=O)(=O)NC(=O)Nc1nc(OC)nc(OC)n1 | 1.03 | 0.976 | 0.97 | 0.962 | 0.92 | 1 | 1.02 | 1.06 | 0.984 | 0.908 |
| Cc1nn(C)c(F)c1C(=O)Nc1ccccc1C(C)CC(C)C (stereo not given) | 0.94 | 0.97 | 0.959 | 0.988 | 1.04 | 0.968 | 0.947 | 0.992 | 0.982 | 1.02 |
| CC(C)CNC(=O)N1CCNC1=O | 1.09 | 0.975 | 1.02 | 0.96 | 1.18 | 1.02 | 1.02 | 1.04 | 1.04 | 1.08 |
| COC(=O)c1c(Cl)nn(C)c1S(=O)(=O)NC(=O)Nc1nc(OC)cc(OC)n1 | 0.984 | 1.04 | 1.07 | 1.02 | 1 | 0.991 | 1 | 1.06 | 1 | 1.02 |
| COc1cc(OC)nc(NC(=O)NS(=O)(=O)N(C)S(C)(=O)=O)n1 | 0.951 | 1.03 | 1.05 | 1.01 | 1.06 | 0.982 | 0.98 | 0.945 | 0.907 | 1.04 |
| COc1cc(OC)nc(NC(=O)NS(=O)(=O)Nc2ccccc2C(=O)C2CC2)n1 | 0.985 | 0.988 | 0.943 | 0.963 | 0.983 | 0.961 | 0.915 | 0.961 | 1.01 | 0.997 |
| O=C(Nc1ccc(F)cc1-c1ccc(Cl)c(Cl)c1)c1cn[nH]c1C(F)F | 1.02 | 0.865 | 0.724 (active) | 0.968 | 0.349 (active) | 0.635 (active) | 0.689 (active) | 0.952 | 0.971 | 1.01 |
| Oc1ccc2nc(-c3cscn3)[nH]c2c1 | 0.877 | 1.07 | 0.955 | 0.997 | 0.98 | 0.985 | 0.982 | 1.01 | 0.988 | 1.01 |
| COC(=O)c1ccc(C(=O)OC)cc1 | 0.99 | 0.964 | 0.978 | 1.01 | 1.02 | 0.991 | 0.972 | 0.993 | 1.01 | 1.01 |
| COc1ccccc1C(=O)NS(=O)(=O)c1ccc(C(=O)NC2CC2)cc1 | 0.895 | 1.01 | 0.994 | 1 | 1.03 | 0.954 | 0.999 | 0.954 | 0.985 | 1.02 |
| CCc1cccc(CC)c1N(COC)C(=O)CS(=O)(=O)[O-].[Na+] | 1.02 | 0.953 | 1.01 | 0.989 | 1.07 | 0.876 | 0.996 | 1.04 | 1.07 | 0.966 |
| CCc1ccc(O)cc1 | 0.993 | 0.884 | 1.01 | 0.95 | 1.24 | 0.989 | 1.01 | 1.01 | 0.957 | 0.919 |
| CCOc1ccc2c(c1)C(C)=CC(C)(C)N2 | 0.9 | 1.04 | 1 | 1 | 1.01 | 0.995 | 1.01 | 1.03 | 1.02 | 1.02 |
| CCNc1nc(N)[nH]c(=O)n1 | 1.01 | 1.01 | 0.998 | 1.01 | 1.03 | 0.998 | 1.02 | 0.986 | 0.999 | 1.04 |
| COC(=O)C(C)Oc1ccc(Cl)cc1C (stereo not given) | 0.866 | 0.999 | 0.996 | 1 | 1.15 | 1 | 1 | 1 | 0.974 | 1.04 |
| O=C(O)COc1ccc(Cl)cc1CO | 1.15 | 0.99 | 0.995 | 0.721 | 0.938 | 0.971 | 0.98 | 1 | 1.03 | 0.96 |
| N#Cc1ccc(CC(=NNC(=O)Nc2ccc(OC(F)(F)F)cc2)c2cccc(C(F)(F)F)c2)cc1 (mixture of isomers) | 1 | 1.03 | 1.02 | 1.03 | 0.988 | 1.02 | 1.02 | 0.999 | 1.01 | 1.03 |
| N#Cc1c(N)nc(NC2CC2)nc1N | 0.971 | 1.03 | 0.972 | 1.02 | 0.984 | 1.01 | 0.987 | 0.899 | 1.06 | 1.05 |
| COc1ccc(NC(=O)N(C)C)cc1Cl | 0.982 | 0.975 | 1 | 1.01 | 0.891 | 0.995 | 1.02 | 1.11 | 0.995 | 0.94 |
| C#CC(C)N(C)C(=O)Nc1ccc(Cl)cc1 (stereo not given) | 0.974 | 0.995 | 0.985 | 0.978 | 1.1 | 1 | 0.99 | 0.966 | 0.946 | 1 |
